# Assay results from PubChem BioAssay (EPA / NIEHS).
# Records with an inconclusive call do not appear. Active and inactive are the calls of the source. Rule for the calls, unless noted: active = hit-call score of the fitted dose curve at least 0.9, where 1 is the maximum; inconclusive = response in the unintended direction; inactive = score below 0.9.
# Key:
# [1] = TOX21_p53_BLA_p2_viability: Viability Assessment in the Tox21 HCT-116 p53 Agonism Beta-lactamase Assay, Phase 2 (AID 2283591);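 note: actives lower the ATP signal meaning cytotoxicity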
# Outline: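 HCT116 p53-bla cells, 4000/well, dosed after 5 h plating (217-fold dilution of DMSO stocks) and incubated 16 h at 37C. Viability taken as cellular ATP by CellTiter-Glo luminescence after 30 min RT; signal loss marks cytotoxicity.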
# [2] = TOX21_p53_BLA_p3_viability: Viability Assessment in the Tox21 HCT-116 p53 Agonism Beta-lactamase Assay, Phase 3 (AID 2283593);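 note: cells exposed to compound for 16 h before reading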
# Outline: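 HCT116 cells, 4000/well, dosed 5 h after plating by pin transfer (217-fold dilution from DMSO stock) and incubated 16 h at 37C, 5% CO2. Viability read as ATP luminescence with CellTiter-Glo after 30 min at room temperature.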
# [3] = molecular target: Cellular tumor antigen p53 (Homo sapiens) (UniProt P04637); assay: TOX21_p53_BLA_p3_ratio: Tox21 HCT-116 p53 Agonism Beta-lactamase Assay, Ratio, Phase 3 (AID 2283596)
# Outline: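 HCT116 p53-bla cells (4000/well) given compound in DMSO (217-fold dilution) after 5 h, incubated 16 h at 37C. CCF4-AM substrate 2 h at room temperature; 460/530 nm emission ratio, gain fitted against DMSO.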
# [4] = TOX21_p53_BLA_p4_viability: Viability Assessment in the Tox21 HCT-116 p53 Agonism Beta-lactamase Assay, Phase 4 (AID 2283597);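 note: hits lower the luminescence signal meaning cytotoxicity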
# Outline: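 Compound exposure of HCT116 cells lasts 16 h at 37C, 5% CO2, with DMSO stocks diluted 217-fold. Cellular ATP is then quantified by CellTiter-Glo luminescence after 30 min at room temperature.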
# [5] = TOX21_p53_BLA_p5_viability: Viability Assessment in the Tox21 HCT-116 p53 Agonism Beta-lactamase Assay, Phase 5 (AID 2283600)
# Outline: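 Counter-readout for cytotoxicity: ATP-dependent luminescence from CellTiter-Glo, read in the beta-lactamase wells after 30 min at RT, following a 16 h compound exposure at 37C.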
# [6] = molecular target: Cellular tumor antigen p53 (Homo sapiens) (UniProt P04637); assay: TOX21_p53_BLA_p5_ratio: Tox21 HCT-116 p53 Agonism Beta-lactamase Assay, Ratio, Phase 5 (AID 2283599)
# Outline: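 HCT-116 p53-bla cells (4000/well) plated 5 h, dosed with compound (217-fold DMSO dilution) for 16 h at 37 C; CCF4-AM substrate 2 h at room temperature. Activity is the 460/530 nm emission ratio (405 nm excitation), fitted in gain-of-signal direction versus DMSO.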
# [7] = molecular target: Cellular tumor antigen p53 (Homo sapiens) (UniProt P04637); assay: TOX21_p53_BLA_p4_ratio: Tox21 HCT-116 p53 Agonism Beta-lactamase Assay, Ratio, Phase 4 (AID 2283601)
# Outline: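 HCT-116 p53 beta-lactamase reporter cells (4000/well) preincubated 5 h, then compound (217-fold dilution of DMSO stock) for 16 h at 37C. CCF4-AM substrate added 2 h at room temperature; 460/530 nm emission ratio fitted upward versus DMSO.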
# [8] = CCTE_Harrill_HTTr_Viability_MCF7: CCTE's 6-hour Cell Viability Assessment for the High-Throughput Transcriptomics (HTTr) Platform, in MCF-7 cells cultured in DMEM + 10% fetal bovine serum, Harrill Lab (AID 2284010; active = hit-call score of the fitted dose curve at least 0.9, where 1 is the maximum; inactive = score below 0.9)
# Outline: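 Viability measured through PI dye exclusion by high-content imaging at 6 h post-dosing.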
# [9] = CCTE_Harrill_HTTr_Apoptosis_MCF7: CCTE's 6-hour Apoptosis Assessment for the High-Throughput Transcriptomics (HTTr) Platform, in MCF-7 cells cultured in DMEM + 10% fetal bovine serum, Harrill Lab (AID 2284011; active = hit-call score of the fitted dose curve at least 0.9, where 1 is the maximum; inactive = score below 0.9)
# Outline: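 Cells are dosed with test chemicals at eight concentrations and imaged 6 hours later for caspase-3/7 activity using a green fluorogenic detection reagent. Activity is fitted in both directions against DMSO controls.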
# [10] = CCTE_Harrill_HTTr_CellCount_MCF7: CCTE's Cell Proliferation Assessment for the High-Throughput Transcriptomics (HTTr) Platform, Harrill Lab (AID 2284012);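 note: count of Hoechst-stained nuclei per well by high-content imaging in MCF-7 cells; cells exposed to compound for six hours; intended direction is loss of nuclei count meaning fewer cells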
# Outline: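 Nuclei counting (Hoechst, high content imaging) in MCF-7 after a 6 h treatment at eight concentrations. Activity fitted bidirectionally, DMSO as negative control.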
# [11] = molecular target: Thyroid hormone receptor alpha (Rattus norvegicus) + Thyroid hormone receptor beta (Rattus norvegicus) (UniProt P18113+P63059); assay: TOX21_TR_LUC_GH3_Antagonist_Followup: Tox21 GH3 Thyroid Hormone Receptor Antagonism Luciferase Follow-Up Assay (AID 2283942)
# Outline: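 Antagonist mode: GH3 cells seeded 1,500/well, compounds at 15 concentrations (92 uM to 5nM final) plus T3 at 1.0 nM final, 24 h at 37C. Luciferase read with ONE-Glo after 30 min at room temperature.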
# THRA (gene 7067) = THRA (gene 7067) (UniProt P10827); assay: TOX21_TRA_COA_Antagonist_Followup_ratio: Tox21 Thyroid Hormone Receptor alpha Antagonism through Coactivator Recruitment Follow-Up Assay, Ratio (AID 2283953)
# Outline: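 This follow-up to the GH3 luciferase screen checks specificity in a cell-free format. It measures SRC-2 coactivator peptide binding to TRα LBD by TR-FRET and scores loss of ratio signal relative to DMSO.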
# THRB (gene 7068) [12] = molecular target: THRB (gene 7068) (UniProt P10828); assay: TOX21_TRB_BLA_Antagonist_Followup_ratio: Tox21 Thyroid Hormone Receptor beta Antagonism Beta-lactamase (BLA) Follow-Up Assay, Ratio (AID 2283958)
# Outline: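 In this antagonist-mode follow-up, a stably integrated GAL4-TRβ LBD fusion drives a UAS-beta-lactamase reporter in HEK293T cells. Loss of ratio signal relative to DMSO after 18 h treatment indicates activity; parallel CellTiter-Glo flags cytotoxicity.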
# [13] = TOX21_TRB_BLA_Antagonist_Followup_viability: Viability Assessment in the Tox21 Thyroid Hormone Receptor beta Antagonism Beta-lactamase (BLA) Follow-Up Assay (AID 2283961)
# Outline: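 Cytotoxicity is measured in parallel with the antagonist-mode TRβ beta-lactamase screen, using ATP-coupled luciferase luminescence. Engineered HEK293T cells are treated for 18 h with 11-point compound series in triplicate.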
# THRB (gene 7068) [14] = molecular target: THRB (gene 7068) (UniProt P10828); assay: TOX21_TRB_COA_Antagonist_Followup_ratio: Tox21 Thyroid Hormone Receptor beta Antagonism through Coactivator Recruitment Follow-Up Assay, Ratio (AID 2283967)
# Outline: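 Cell-free TR-FRET: GST-TRb LBD (5.0 nM) with fluorescein-SRC-2 peptide (200 nM) and Tb anti-GST antibody (2 nM), 0.10% BSA. 520:495 nm emission ratio normalized to DMSO (0%) and T3 (100%).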
# Chain of Cellular tumor antigen p53 (Homo sapiens) (P04637 whole entry, looked up): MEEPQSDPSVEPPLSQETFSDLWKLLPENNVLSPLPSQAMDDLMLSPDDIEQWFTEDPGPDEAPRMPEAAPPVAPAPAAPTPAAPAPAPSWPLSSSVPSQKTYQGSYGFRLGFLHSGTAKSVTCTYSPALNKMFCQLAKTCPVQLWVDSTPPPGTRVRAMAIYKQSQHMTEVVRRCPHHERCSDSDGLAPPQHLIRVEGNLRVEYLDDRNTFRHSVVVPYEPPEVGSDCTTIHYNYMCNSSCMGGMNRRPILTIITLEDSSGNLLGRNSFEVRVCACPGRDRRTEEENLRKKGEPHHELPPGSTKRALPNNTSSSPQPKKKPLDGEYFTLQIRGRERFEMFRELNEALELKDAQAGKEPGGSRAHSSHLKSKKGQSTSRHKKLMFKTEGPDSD
# Chain of THRB (gene 7068) (P10828 whole entry, looked up, the tested form may be a part): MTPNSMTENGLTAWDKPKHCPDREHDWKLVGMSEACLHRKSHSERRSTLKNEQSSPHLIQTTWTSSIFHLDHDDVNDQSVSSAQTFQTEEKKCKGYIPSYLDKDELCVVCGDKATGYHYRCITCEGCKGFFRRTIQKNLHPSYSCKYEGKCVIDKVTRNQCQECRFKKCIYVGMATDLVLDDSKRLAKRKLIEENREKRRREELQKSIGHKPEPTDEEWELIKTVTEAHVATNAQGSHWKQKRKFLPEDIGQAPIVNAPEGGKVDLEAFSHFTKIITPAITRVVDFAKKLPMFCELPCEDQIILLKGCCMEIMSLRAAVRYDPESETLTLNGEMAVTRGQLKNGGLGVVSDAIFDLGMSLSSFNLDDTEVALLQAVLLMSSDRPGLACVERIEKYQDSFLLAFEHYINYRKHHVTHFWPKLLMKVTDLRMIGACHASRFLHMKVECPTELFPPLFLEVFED
# Chain of THRA (gene 7067) (P10827 whole entry, looked up, the tested form may be a part): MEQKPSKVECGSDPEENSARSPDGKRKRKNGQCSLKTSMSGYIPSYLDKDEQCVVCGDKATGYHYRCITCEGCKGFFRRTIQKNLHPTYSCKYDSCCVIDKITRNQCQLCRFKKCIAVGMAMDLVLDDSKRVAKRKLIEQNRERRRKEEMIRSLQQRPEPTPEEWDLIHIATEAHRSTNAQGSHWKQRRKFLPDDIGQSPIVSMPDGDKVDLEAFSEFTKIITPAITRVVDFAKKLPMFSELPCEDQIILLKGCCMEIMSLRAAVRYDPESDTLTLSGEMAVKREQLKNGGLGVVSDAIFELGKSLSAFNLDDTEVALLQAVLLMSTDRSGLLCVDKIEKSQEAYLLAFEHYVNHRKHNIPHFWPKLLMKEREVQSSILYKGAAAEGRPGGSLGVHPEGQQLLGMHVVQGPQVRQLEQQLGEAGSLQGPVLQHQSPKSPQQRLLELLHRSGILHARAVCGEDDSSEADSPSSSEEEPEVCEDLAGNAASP
smiles,measurement,setting,value
CC(C)OC(=O)c1cc2c(OCC(O)CNC(C)(C)C)cccc2[nH]1 (stereo not drawn),outcome,[1],inactive
same,outcome,[2],inactive
same,outcome,[3],inactive
same,outcome,[4],inactive
same,outcome,[5],inactive
CCN(CC)CCOc1ccc(C(O)(Cc2ccc(Cl)cc2)c2ccc(C)cc2)cc1 (stereo not drawn),AC50,[1],35.9 µM (active)
same,AC50,[2],23 µM (active)
same,outcome,[3],inactive
same,AC50,[4],30.7 µM (active)
same,outcome,[6],inactive
same,outcome,[5],inactive
same,AC50,[7],43 µM (active)
OC[C@@H](O)[C@@H](O)CO,outcome,[1],inactive
same,outcome,[2],inactive
same,outcome,[3],inactive
same,outcome,[4],inactive
same,outcome,[6],inactive
same,outcome,[5],inactive
same,outcome,[7],inactive
CNCc1ccccc1,outcome,[1],inactive
same,outcome,[2],inactive
same,outcome,[3],inactive
same,outcome,[4],inactive
same,outcome,[6],inactive
same,outcome,[5],inactive
same,outcome,[7],inactive
Cc1c(C)c2c(c(C)c1OC(=O)CCC(=O)OCCO)CCC(C)(CCCC(C)CCCC(C)CCCC(C)C)O2 (stereo not drawn),outcome,[1],inactive
same,AC50,[2],19.2 µM (active)
same,AC50,[3],37.3 µM (active)
same,AC50,[4],34.6 µM (active)
same,AC50,[6],16.2 µM (active)
same,AC50,[5],13.3 µM (active)
same,AC50,[7],37.8 µM (active)
CC1(C)S[C@@H]2[C@H](N3C(=O)C(c4ccccc4)NC3(C)C)C(=O)N2[C@H]1C(=O)O (stereo partly drawn),outcome,[1],inactive
same,outcome,[2],inactive
same,outcome,[3],inactive
same,outcome,[4],inactive
same,outcome,[5],inactive
Cc1nc(C)c(C)nc1C,outcome,[1],inactive
same,outcome,[2],inactive
same,outcome,[3],inactive
same,outcome,[4],inactive
same,outcome,[6],inactive
same,outcome,[5],inactive
same,outcome,[8],inactive
same,outcome,[9],inactive
same,outcome,[10],inactive
NC1CCN(c2cccc(Cl)n2)CC1,outcome,[1],inactive
same,outcome,[2],inactive
same,outcome,[3],inactive
same,outcome,[6],inactive
same,outcome,[5],inactive
same,outcome,[7],inactive
C1CCCC1,outcome,[1],inactive
same,outcome,[2],inactive
same,outcome,[3],inactive
same,outcome,[6],inactive
same,outcome,[5],inactive
same,outcome,[7],inactive
CCCC(=O)CC,outcome,[1],inactive
same,outcome,[2],inactive
same,outcome,[3],inactive
same,outcome,[4],inactive
same,outcome,[5],inactive
same,outcome,[7],inactive
O=P(O)(O)CP(=O)(O)O,outcome,[1],inactive
same,outcome,[2],inactive
same,outcome,[3],inactive
same,outcome,[4],inactive
same,outcome,[5],inactive
same,outcome,[7],inactive
OC(CCN1CCCCC1)(c1ccccc1)C1CC2C=CC1C2 (stereo not drawn),outcome,[1],inactive
same,outcome,[2],inactive
same,outcome,[3],inactive
same,outcome,[4],inactive
same,outcome,[5],inactive
COC(=O)[C@H]1[C@H]2C[C@@H]3c4[nH]c5cc(OC)ccc5c4CCN3C[C@H]2C[C@@H](OC(=O)COc2ccc(OC)cc2)[C@@H]1OC,outcome,[1],inactive
same,outcome,[2],inactive
same,outcome,[3],inactive
same,outcome,[6],inactive
same,outcome,[5],inactive
same,outcome,[7],inactive
Cc1cccc2nccnc12,outcome,[1],inactive
same,outcome,[2],inactive
same,outcome,[3],inactive
same,outcome,[6],inactive
same,outcome,[7],inactive
CCCCCCCCC(=O)Cl,outcome,[1],inactive
same,outcome,[2],inactive
same,outcome,[3],inactive
same,outcome,[6],inactive
same,outcome,[5],inactive
CC1CC(=O)NN=C1c1ccc(NCC(C)(C)NCC(O)COc2cc(Cl)ccc2C#N)cc1 (stereo not drawn),outcome,[1],inactive
same,outcome,[2],inactive
same,outcome,[3],inactive
same,outcome,[4],inactive
same,outcome,[7],inactive
CC(COC(=O)c1ccccc1)OC(=O)c1ccccc1 (stereo not drawn),outcome,[1],inactive
same,outcome,[2],inactive
same,outcome,[3],inactive
same,outcome,[6],inactive
same,outcome,[5],inactive
same,outcome,[7],inactive
CCN(CC)C(=O)N1CCN(C)CC1,outcome,[1],inactive
same,outcome,[2],inactive
same,outcome,[3],inactive
same,outcome,[4],inactive
same,outcome,[7],inactive
CCC(=O)OCC(=O)[C@@]1(OC(=O)CC)[C@H](C)C[C@H]2[C@@H]3CCC4=CC(=O)C=C[C@]4(C)[C@@]3(F)[C@@H](O)C[C@@]21C,outcome,[1],inactive
same,outcome,[2],inactive
same,outcome,[3],inactive
same,outcome,[4],inactive
same,outcome,[5],inactive
Nc1ccc(NC(=O)c2ccc(N)cc2)cc1,outcome,[1],inactive
same,outcome,[2],inactive
same,outcome,[3],inactive
same,outcome,[4],inactive
same,outcome,[5],inactive
same,outcome,[7],inactive
CCCCC(=O)OCC(=O)[C@H]1[C@H](C)C[C@H]2[C@@H]3C[C@H](F)C4=CC(=O)C=C[C@]4(C)[C@@]3(F)[C@@H](O)C[C@@]21C,outcome,[1],inactive
same,outcome,[2],inactive
same,outcome,[3],inactive
same,outcome,[4],inactive
same,outcome,[5],inactive
CC(=O)c1ccc2c(c1)N(CCCN1CCN(CCO)CC1)c1ccccc1S2,outcome,[1],inactive
same,outcome,[2],inactive
same,outcome,[3],inactive
same,AC50,[4],31.6 µM (active)
same,outcome,[5],inactive
OC[C@H]1O[C@H](O[C@H]2O[C@H](CO)[C@@H](O)[C@H](O)[C@H]2O)[C@H](O)[C@@H](O)[C@@H]1O,outcome,[1],inactive
same,outcome,[2],inactive
same,outcome,[3],inactive
same,outcome,[6],inactive
same,outcome,[5],inactive
CCOC(=O)Cn1c(=O)sc2cccc(Cl)c21,outcome,[1],inactive
same,outcome,[2],inactive
same,outcome,[3],inactive
same,outcome,[6],inactive
same,outcome,[5],inactive
same,outcome,[7],inactive
Brc1c(NC2=NCCN2)ccc2nccnc12,outcome,[1],inactive
same,outcome,[2],inactive
same,outcome,[3],inactive
same,outcome,[6],inactive
same,outcome,[5],inactive
same,outcome,[7],inactive
C[C@@H]1C[C@H]2[C@@H]3CCC4=CC(=O)C=C[C@]4(C)[C@@]3(F)[C@@H](O)C[C@]2(C)[C@H]1C(=O)CO,outcome,[1],inactive
same,outcome,[2],inactive
same,outcome,[3],inactive
same,outcome,[6],inactive
C=CCN1CCCC1CNC(=O)c1cc(S(N)(=O)=O)cc(OC)c1OC (stereo not drawn),outcome,[1],inactive
same,outcome,[2],inactive
same,outcome,[3],inactive
same,outcome,[6],inactive
same,outcome,[7],inactive
O=c1n(CCCN2CCN(c3cccc(Cl)c3)CC2)nc2ccccn12,outcome,[1],inactive
same,outcome,[2],inactive
same,outcome,[3],inactive
same,outcome,[4],inactive
same,outcome,[7],inactive
same,outcome,[8],inactive
same,outcome,[10],inactive
CC(C(=O)O)c1ccc(N2Cc3ccccc3C2=O)cc1 (stereo not drawn),outcome,[1],inactive
same,outcome,[2],inactive
same,outcome,[3],inactive
same,outcome,[4],inactive
same,outcome,[5],inactive
same,outcome,[7],inactive
same,outcome,[11],inactive
same,outcome,THRA (gene 7067),inactive
same,outcome,THRB (gene 7068) [12],inactive
same,outcome,[13],inactive
same,outcome,THRB (gene 7068) [14],inactive
